Screens from PubChem BioAssay.
HCV inh – HCV inhibition; Huh7.5.1 HCVcc-Cre infection, luciferase reporter, 44 h; Potency, µM (top dose mostly 41.8 µM), for inactives: at the top dose activity change, negative = inhibition, actives largely listed as inhibitors; 340,000 tested, 3.4% active; AID 651820; further: potency means the concentration at half of the fitted maximal effect
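HCVcc-Cre virus at an moi near 0.5 was added right after compound to cells cultured 4 h from seeding (1,000 cells/well). Luciferase activity was determined 44 h later, 15 min after substrate addition at RT.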
FMDV antiviral – antivirals against foot and mouth disease virus. FMDV antiviral cell-based qHTS. Potency, µM (highest dose often 57.9 µM), without a hit: at the top dose activity change, negative = inhibition, actives largely listed as inhibitors. 410,000 tested, 1.2% active. AID 1159524; calls by dose curve; tested in HEK293T cells; further: read-out not given here; potency means the concentration at half of the fitted maximal effect; nearly all actives have a fitted effect of over 45% in size
FBPA Giardia inh – Giardia lamblia aldolase inhibition; A8B2U2; 290,000 tested, 0.71% active; purified Giardia FBPA; Potency, µM (top dose mostly 59.6 µM), without a hit: at the top dose activity, negative = inhibition, hits mostly inhibitors; further: potency means the concentration at half of the fitted maximal effect; nearly all actives have a fitted effect of over 55% in size
Target sequence (A8B2U2 whole entry, looked up): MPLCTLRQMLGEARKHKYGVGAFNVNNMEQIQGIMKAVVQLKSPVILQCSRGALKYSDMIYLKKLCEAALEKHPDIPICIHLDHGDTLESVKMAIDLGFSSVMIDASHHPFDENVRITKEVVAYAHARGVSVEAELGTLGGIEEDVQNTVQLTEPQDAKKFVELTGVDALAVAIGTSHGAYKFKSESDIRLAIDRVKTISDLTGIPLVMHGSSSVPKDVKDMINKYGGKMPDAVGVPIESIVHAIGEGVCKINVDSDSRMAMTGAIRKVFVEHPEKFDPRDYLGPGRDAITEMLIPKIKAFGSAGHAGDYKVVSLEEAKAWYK
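40 nM FBPA preincubated 10 min at RT with compound (up to 57.5 uM final), then substrate plus GAPDH/TPI/NAD/arsenate coupling and diaphorase/resazurin added. Fluorescence read after 20 min at RT, 525/598 nm.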
Vaccinia mCherry – vaccinia inhibition (mCherry reporter) | 310,000 tested, 0.63% active | Potency, µM (doses to about 36.5 µM), for inactives: top-dose activity change, negative = inhibition, usual class: inhibitors | Vaccinia virus mCherry reporter infection, fluorescence | AID 720579; calls by dose curve; tested in A549 cells; further: potency means the concentration at half of the fitted maximal effect; nearly all actives have a fitted effect of over 35% in size
HCMV inh – blocks human cytomegalovirus replication. HFF cells, HCMV-luciferase reporter, 72 h; stronger effect = lower value. activity change, negative = inhibition, % at 57.5 µM. 410,000 tested, 4.5% active; in the data active means activity change below about -60%; inconclusive means no clear call, values can overlap the other calls; inactive means above about -39%
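Inhibition of viral replication was scored as loss of reporter luminescence in HFFs infected with HCMV-luciferase (MOI 1 PFU/cell) for 72 h; compounds tested at 2 doses, normalized to buffer and Salinomycin controls.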
Vaccinia Venus – vaccinia inhibition (Venus reporter); Potency, µM (titrated, usually from 36.5 µM), without a hit: at the highest dose activity change, negative = inhibition, actives largely listed as inhibitors; 330,000 tested, 0.46% active; Vaccinia virus Venus reporter expression, fluorescence; AID 720580; calls by dose curve; tested in A549 cells; further: potency means the concentration at half of the fitted maximal effect; nearly all actives have a fitted effect of over 30% in size
Numbers without * were called inactive; i = inactive; ? = inconclusive; · = not tested or not shown; [ ] = another dose, or the depositor's remark. The list is not random: actives were taken first. Their share in the collection is about 7.5%. Unless noted, the call rests on the fitted dose curve; in most records, active means well fitted curve in the direction sought with a large enough effect; inconclusive means small, poorly fitted or top-dose-only effect, or another doubt; inactive means no such curve, though single readings can be large; an effect the other way counts as inactive or inconclusive. On the % scale 0 is the no-effect control and ±100 the full control effect.

SMILES | HCV inh | FMDV antiviral | FBPA Giardia inh | Vaccinia mCherry | HCMV inh | Vaccinia Venus
O=C(CN1C(=O)c2ccccc2S1(=O)=O)c1ccc(Cl)cc1Cl | 18.2% | 2µM* | · | i | -91.5* | -10.1%
CCCCNC(=O)c1nc2ccc(Br)cc2nc1-c1cccc(Br)c1 | · | · | · | · | -5.9 | ·
CC1CCN(S(=O)(=O)c2ccc(NC(=O)C3CCN(C(=O)c4ccco4)CC3)cc2)CC1 | ? | -9.2% | 2.2% | -19.0% | -26.8 | -18.3%
Cc1ccc(Cl)cc1N1CCN(C(=O)c2ccccc2SCC(=O)N2CCCC2)CC1 | 11.2µM* | ? | · | · | -13.0 | ·
O=C1CCCCN1CCC(=O)N1CCCC(N2CCN(c3ccccc3)CC2)C1 (stereo not given) | 19.1% | 8.8% | · | · | -13.7 | ·
CCOCCCn1c(SCC(=O)Nc2oc(C)c3c(C)n[nH]c(=O)c23)nc2ccccc2c1=O | 8.4% | -11.0% | · | ? | -10.9 | -9.6%
CC(C)Cc1nc(SCc2cccnc2)c2c(=O)n(C)c(=O)n(C)c2n1 | 10µM* | ? | 9.6% | i | ? | -24.0%
Cc1ccc(CCc2nnc(SCC(=O)Nc3ccccc3Cl)n2-c2ccccc2)o1 | -23.6% | 0.0% | 1.5% | -28.5% | -33.7 | -17.7%
CN(N)c1nc(C(F)(F)F)nc2ccccc12 | -7.7% | -18.0% | -2.1% | -24.3% | ? | -10.5%
COC(=O)c1ccc(N2CCN(C)CC2)c(NC(=O)c2sc3ccccc3c2Cl)c1 | ? | -18.6% | · | -15.3% | -98.4* | -10.7%
CCCc1nn(C)c(C(=O)Nc2cccc(C)c2)c1Cl | -2.6% | 10.5% | -2.6% | -14.5% | -32.5 | -17.1%
Cc1ccc(NCCN(C)C)c2c(=O)c3cc(O)ccc3sc12 | 10µM* | -23.3% | · | 1.41µM* | -98.7* | ?
O=C(COC(=O)c1ccc(O)cc1O)Nc1cc(-c2ccccc2)nn1-c1ccccc1 | 4.7% | -19.8% | · | -4.5% | ? | -3.3%
COc1ccc(OC)c(NC(=O)c2cc3c(Cl)nc4ccccc4c3s2)c1 | -25.9% | -13.2% | 2.3% | i | -18.4 | -9.3%
CC1(C)C[C@@H]2C[C@@](C)(CN2C(=O)c2cc(COc3cccc(C(F)(F)F)c3)on2)C1 | 10µM* | -13.4% | · | -11.8% | ? | -22.6%
COCCNCCCOc1ccc(Br)cc1Cl | 10µM* | 8.9% | -11.5% | i | -12.5 | -17.4%
CCSc1ncc(Cl)c(C(=O)Nc2ccc(S(=O)(=O)Nc3ncccn3)cc2)n1 | 19.0% | -3.7% | · | -17.7% | 10.4 | -4.2%
CC(NC(=O)c1cc2sccc2n1Cc1ccc(F)cc1)c1ccccc1 (stereo not given) | · | 0.0% | · | -19.8% | -85.5* | -7.1%
CC1(C)Cc2ccccc2C(NNC(=O)c2cccnc2)=N1 | 20.6% | -17.8% | 2.8% | · | -91.7* | -5.1%
CCOC(=O)C1=C(COC(=O)c2ccc3ccccc3c2O)NC(=O)NC1C (stereo not given) | ? | ? | · | · | 0.0 | ·
CC(C)Cn1c(N)c(C(=O)COC(=O)c2ccc(O)cc2)c(=O)n(C)c1=O | ? | -29.2% | -6.9% | -12.0% | -36.5 | -13.6%
COc1cc2c(cc1OC)C1(C)N(CC2)C(C(C)=O)=NN1c1ccc(Cl)cc1 (stereo not given) | ? | -21.7% | -11.2% | · | 13.1 | ·
COc1ccc2nc3sc(C(=O)NCCCN4CCc5ccccc5C4)cc3cc2c1 | 10µM* | -10.3% | -25.0% | ? | 79.4 | -25.6%
CC(C)(C)OC(=O)N/N=C\c1ccc([N+](=O)[O-])s1 | -32.9% | 1.5% | -7.7% | -12.1% | -21.4 | ?
COCC(=O)Nc1sc2c(c1C(=O)OC)CCC(C)C2 (stereo not given) | 7.08µM* | 7.3% | 0.8% | i | -7.8 | -15.6%
SMILES | HCV inh | FMDV antiviral | FBPA Giardia inh | Vaccinia mCherry | HCMV inh | Vaccinia Venus
CC(C)Oc1ccc(C(=O)Nc2nc3c(s2)CC(C(C)(C)C)CC3)cc1 (stereo not given) | · | ? | · | i | ? | -18.3%
CC(C)C[C@@H](CC(=O)N[C@@H](CCC(=O)O)CC(=O)O)NC(=O)[C@@H]1CNCC[C@H]1NC(=O)C[C@H](CCCN)NC(=O)C[C@H](CO)NC(=O)[C@@H]1CNCC[C@H]1N | · | · | -21.5% | · | · | ·
COc1ccc2cc3cc(C(=O)Nc4ccccc4N4CCN(C)CC4)oc3nc2c1 | 10µM* | ? | 1.1% | ? | -22.3 | ?
CCOc1ccc(C2c3c(oc4ccccc4c3=O)C(=O)N2Cc2ccc3c(c2)OCO3)cc1 (stereo not given) | · | 76.8% | · | -11.7% | 10.8 | -13.5%
COc1ccc(S(=O)(=O)N(C)c2ccc(C(=O)NCc3ccncc3)cc2)cc1 | 0.9% | -6.5% | 0.8% | i | 12.8 | -22.5%
Cc1cc(/C=C2/SC(=S)N(c3cccc(C(F)(F)F)c3)C2=O)c(C)n1-c1cccnc1 | 1.58µM* | ? | · | ? | · | ?
CCC(C)[C@H]1CNCCN1CCc1cc(C(F)(F)F)cc(C(F)(F)F)c1 (stereo not given in full) | 6.4% | -13.8% | · | ? | ? | 15.8µM*
O=C(NCCNC(=O)c1ccccc1O)c1ccccc1O | -4.0% | -18.2% | -1.5% | · | ? | ·
Cc1cc([N+](=O)[O-])ccc1NC(=O)/C=C/c1cccs1 | ? | 15.4% | -2.5% | -10.5% | 58.4 | -14.1%
Cc1cc(O)c(C(C)C)cc1NC1=NS(=O)(=O)c2ccccc21 | -3.4% | 3.5% | -17.0% | · | -71.8* | ·
Cc1ccc(S(=O)(=O)Oc2ccccc2/C=N/NC(N)=S)cc1 | ? | · | 1.8% | ? | ? | 1.26µM*
Clc1ccc(N2CCN(c3ncnc4c3nc3n4CCCC3)CC2)cc1 | · | ? | · | ? | -68.5* | -29.2%[7.34 µM]
CCOC(=O)CNc1cccc(C(F)(F)F)c1 | 21.7% | -1.2% | -1.6% | i | 7.9 | -15.3%
CCc1nc2ccc(C(=O)NCc3ccc(SC)cc3)cc2nc1CC | · | 10.0% | · | -10.3% | 77.5 | -2.1%
CCCOc1cccc(C(=O)N(Cc2ccccc2)C2CCS(=O)(=O)C2)c1 (stereo not given) | 13.8% | -19.5% | 15.1% | -9.4% | -65.7* | -3.3%
CC(=O)c1cc(C(=O)N2CCCC(C(=O)c3ccc(Cl)cc3)C2)cs1 (stereo not given) | · | -11.0% | 6.1% | -2.9% | -1.8 | -6.3%
OC(CN1CCN(Cc2ccccc2)CC1)Cn1c2ccccc2c2ccccc21 (stereo not given) | 11.2µM* | -19.0% | 3.7% | i | -27.7 | -22.6%
CCn1cc(S(=O)(=O)Nc2cc(C)ccc2F)cn1 | -2.1% | 12.6% | · | i | -4.1 | -3.4%
Cc1cccc2cc(CN(Cc3cccs3)S(=O)(=O)c3ccc4c(c3)OCCO4)c(=O)[nH]c12 | ? | -4.8% | 0.6% | -27.3% | -83.9* | -19.6%
